This is a sample that favours compounds with a hit; in the whole collection about 3.1% have one here.
FAS TE block: FAS thioesterase domain inhibitors, primary screen, biochemical, fluorescence intensity, uHTS. Fatty acid synthase (Homo sapiens), P49327. recombinant FAS-TE, OMFH fluorogenic substrate, fluorescence endpoint. inhibition, % at 15 µM. 360,000 compounds, 0.67% hits;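 active = compounds whose normalised, plate-corrected inhibition of enzyme fluorescence in the single-dose primary screen is 50% or more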;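 note: 0% = DMSO with enzyme and 100% = substrate without enzyme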
SUMO Mot1 rescue: yeast Mot1-301 growth rescue at high temperature, primary screen, SUMOylation pathway inhibitor project, S. cerevisiae, ATP luminescence, 38.5C; S. cerevisiae Mot1-301 growth rescue; percent above DMSO median, 100 means doubled; growth rescue, % at 18.8 µM; 320,000 compounds, 1% hits; AID 2716, 2010;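 active = every valid replicate shows activation above 250% relative to neutral control wells; inactive = the rest, any valid replicate at or below 250%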;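 note: OY570 slx delta 5 strain wells were the positive control but not used for scaling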
Calb FLC: C. albicans growth inhibition with fluconazole, primary screen, CaCi-2 strain, Alamar Blue fluorescence; growth inhibition, % (no concentration beside the values); C. albicans CaCi-2 (fluconazole-resistant clinical isolate) + fluconazole, 48 h; 300,000 compounds, 0.57% hits;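 active = growth inhibition above about 58% in most replicates, limit read from the data, passing the limit was not always enough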;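 note: all wells also contain fluconazole at 8 µg/ml as a sub-toxic cotreatment; 0% = median of DMSO wells and 100% = median of geldanamycin control wells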
ATG4B inh: ATG4B protease inhibitors, primary screen, biochemical, fluorescence, uHTS | 340,000 compounds, 0.51% hits | ATG4B cleavage of LC3-PLA2, NBD-HPC fluorescence, 1 h | inhibition, % at 8.33 µM | AID 504462, 2011; in the data active = inhibition above about 40%
Target sequence (Q9Y4P1 whole entry, looked up): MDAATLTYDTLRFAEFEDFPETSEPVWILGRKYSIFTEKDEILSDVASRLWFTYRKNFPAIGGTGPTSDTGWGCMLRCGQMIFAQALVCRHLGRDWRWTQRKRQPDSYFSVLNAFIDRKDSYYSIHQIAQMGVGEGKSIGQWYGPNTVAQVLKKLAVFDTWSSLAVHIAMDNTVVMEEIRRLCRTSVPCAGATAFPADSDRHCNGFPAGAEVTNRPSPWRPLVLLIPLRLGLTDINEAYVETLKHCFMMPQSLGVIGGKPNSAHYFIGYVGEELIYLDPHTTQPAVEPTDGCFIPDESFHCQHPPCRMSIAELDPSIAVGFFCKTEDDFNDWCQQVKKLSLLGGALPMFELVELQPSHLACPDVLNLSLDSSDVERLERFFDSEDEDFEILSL
NadD inh: inhibitors of S. aureus NadD, primary screen, biochemical, colorimetric, uHTS; Nicotinate-nucleotide adenylyltransferase NadD (Staphylococcus aureus N315); purified NadD enzyme, colorimetric absorbance read-out; inhibition, % at 20 µM; 360,000 compounds, 0.78% hits; AID 602399, 2012; in the data active = inhibition above about 26%
* = called active by the depositor; . = not tested or not shown.

SMILES | FAS TE block | SUMO Mot1 rescue | Calb FLC | ATG4B inh | NadD inh
O=C(O)c1ccccc1C(=O)c1cccc2ccccc12 | -5 | 38 | -16 | -6 | -8
CCOc1ccccc1N1CCN(CC(O)COC2CCCc3ccccc32)CC1 (configuration not stated) | -3 | -7 | 83* | -1 | -5
CCC1C(c2ccccc2)N(C)C(c2ccccc2)CC1(O)c1ccccc1 (configuration not stated) | 33 | 178 | 1 | 9 | -1
c1ccc(CC2CCN(C3=Nc4cccc5cccc3c45)CC2)cc1 | 5 | 21 | 86* | -27 | -2
Cc1nc(N2CCN(S(=O)(=O)c3ccc(F)cc3)CC2)c2c(C)c(C)sc2n1 | 7 | -6 | -3 | 8 | -6
COc1ccccc1OCCn1c(=O)n(C)c2ccccc21 | -4 | 345* | 2 | 21 | -5
CC(/C=C/c1ccc(N(C)C)cc1)=N/N=C1/NC(=O)CC(C(=O)Nc2ccc(Cl)cc2)S1 (configuration not stated) | 6 | 1 | 1 | 28 | 47*
CC(C)(C)c1ccc(-c2n[nH]c(=S)n2Cc2ccccc2)cc1 | 13 | 87 | 7 | 5 | 4
O=C(NC1CCCCC1)c1cccc2c(-c3ccc(F)c(F)c3)coc12 | 13 | . | . | . | 1
O=C(N/N=C/c1ccccc1O)c1cccc(C(F)(F)F)c1 | 20 | 7 | 80* | 1 | -3
Cc1cc(Br)ccc1NC(=O)c1sc2ncnc(N3CCN(c4ccccn4)CC3)c2c1C | 29 | 16 | 4 | 4 | 30*
O=C(Nc1cccc2cccnc12)c1ccccc1Cl | 13 | 332* | 30 | -3 | -2
CCN(CC)CCCCNc1ncc2cc(-c3cc(OC)cc(OC)c3)c(NC(=O)NC(C)(C)C)nc2n1 | -1 | 277* | 5 | -5 | 4
O=C(CN(c1cccc([N+](=O)[O-])c1)S(=O)(=O)c1ccccc1)N1CCCCC1 | 2 | 341* | 1 | -1 | -5
O=C(CNC(=O)/C=C/c1ccco1)N=Nc1c(O)[nH]c2ccccc12 | 0 | -1 | 0 | 5 | 34*
O=C(N/N=C/c1cc(Br)ccc1O)c1ccccc1Cl | 32 | -23 | 89* | 3 | 2
COc1cccc(NC(=O)C/C(C)=N/NC(=O)c2ccccc2Cl)c1 | -4 | -9 | -1 | -1 | -4
CC[C@]12c3[nH]c4ccc(Cl)cc4c3CCN1C(=O)[C@@H](CC(=O)NCc1ccc(OC)c(OC)c1)C[C@@H]2C(=O)N1CCN(C(=O)c2ccco2)CC1 | 0 | . | . | -16 | 1
COC(=O)c1ccc(N2NC(=O)/C(=C/c3ccc(-c4ccc(Cl)c(C(=O)O)c4)o3)C2=O)cc1 | -3 | . | 62* | 9 | 12
COc1ccc(C2=CC3=C(Br)C(=O)C(C)(OC(=O)c4ccco4)C(=O)C3=CO2)cc1 (configuration not stated) | -8 | 1 | -11 | 82* | 9
COc1cccc(NC(=O)CN(C)C(=O)c2cc(-c3cccc(Br)c3)nc3ccccc23)c1 | 28 | 20 | 2 | -21 | 7
Cc1cc(C)cc(OCc2nnc(SCC(=O)N3CCCCC3)o2)c1 | -1 | -4 | -13 | -7 | -6
O=C(O)CSc1cc(C(=O)c2cc(F)ccc2O)cn2c(=O)c3c(-c4ccccc4)csc3nc12 | 66* | 1 | 17 | 17 | 19
COc1ccccc1NC(=S)N=Nc1c(O)[nH]c2ccc(Br)cc12 | -1 | -8 | 34 | 2 | 30*
CCCCN(C)S(=O)(=O)c1ccc(C(=O)Nc2nnc(-c3ccco3)o2)cc1 | -3 | 11 | 98* | -7 | 18
SMILES | FAS TE block | SUMO Mot1 rescue | Calb FLC | ATG4B inh | NadD inh
CC(C)(C)NC(=O)NC(=O)CN1CCCc2ccccc21 | -10 | -10 | 114* | -3 | -7
Nc1nn2cc(-c3ccc(Br)cc3)nc2c2ccccc12 | 27 | 58 | 99* | 12 | 5
COc1ccc(NC(=O)CN(C)C(=O)CN2C(=O)c3ccc([N+](=O)[O-])cc3C2=O)cc1 | 6 | 2 | -7 | 0 | -4
COc1ccc(Br)cc1C(=O)Nc1cccc(-c2nnc(-c3ccco3)o2)c1 | 16 | 331* | 4 | 2 | -8
Cc1ccccc1C(=O)N1CCC(C(=O)N(CC(C)C)c2c(N)n(Cc3ccccc3)c(=O)[nH]c2=O)CC1 | -1 | 336* | -2 | -9 | 0
Cc1cccc(C(=O)Nc2cc(S(=O)(=O)N3CCOCC3)ccc2N2CCCCC2)c1 | 39 | -12 | . | -7 | 2
O=[N+]([O-])c1cc(/C=N/O)ccc1Oc1cccc(Cl)c1 | -1 | -1 | 37 | -3 | 1
COc1ccc(CCNC(=O)C2CCCN(S(=O)(=O)N3CCCCCC3)C2)cc1OC (configuration not stated) | -3 | -8 | 0 | -3 | -2
CCOc1ccc(CCNC(=O)COC(=O)c2ccc(C)s2)cc1OCC | 1 | -5 | -9 | -4 | -5
COc1cc(SC)ccc1C(=O)Nc1ccc(OCC(=O)N2CCOCC2)cc1 | 0 | . | -4 | -8 | -6
O=C1NN(c2cccc(Br)c2)C(=O)/C1=C/c1ccc(-c2cc([N+](=O)[O-])ccc2O)o1 | 1 | 11 | 1 | 18 | 70*
CN(C)CCCNc1cc(C(C)(C)C)nc2c(-c3ccc(Cl)cc3)cnn12 | 33 | 261 | 95* | 7 | -11
COc1ccc(-c2ccc(NS(=O)(=O)c3cc([N+](=O)[O-])c(C)c([N+](=O)[O-])c3)cc2)nn1 | 59* | 21 | 52 | -4 | 4
CCOC(=O)N1CCN(S(=O)(=O)c2ccc(OCC(=O)OC)c(Cl)c2)CC1 | -6 | 287* | -9 | -10 | 2
C/C(=N\Nc1ccc(C(=O)O)cc1)c1ccc(S(=O)(=O)NCc2ccco2)cc1 | 0 | 48 | -2 | 6 | -2
O=C(Oc1c(CN2CCOCC2)cc(Cl)c2cccnc12)c1cccs1 | 5 | -23 | 101* | 4 | 2
CCOC(=O)C1(C)NC(c2cccs2)C2C(=O)N(c3ccc(C)cc3)C(=O)C21 (configuration not stated) | 0 | 59 | -15 | -3 | 4
O=C(CNCc1ccc(Cl)cc1)Nc1cc(S(=O)(=O)N2CCCC2)ccc1Cl | 32 | . | . | -11 | 1
Nc1nc(CN2CCN(c3ccccn3)CC2)nc(Nc2ccc(F)cc2)n1 | -5 | 68 | 92* | 0 | -4
COc1ccc(OC)c(NC(=O)Cc2coc3ccc4ccccc4c23)c1 | 27 | 497* | -4 | -4 | -10
COc1ccc(OCc2nnc(SCC(=O)NC3CC3)n2C)cc1 | -6 | 270 | -18 | -5 | -3
CC(=O)c1ccc(N2CCN(S(=O)(=O)c3ccc4c(c3)CCC(=O)N4)CC2)cc1 | 4 | . | . | . | 0

Source: PubChem
